By inhibition is commonly meant the change of the read-out against control, counted positive when it falls.

SMILES strings stand for the structures.

Test [1] concerns the target MAP/microtubule affinity-regulating kinase 3 (Homo sapiens) (UniProt P27448). Particulars: at 1 µM.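 Also: reported values are averaged percent inhibition of MARK3.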
Test [2] deals with T1, MAP/microtubule affinity-regulating kinase 4 (Homo sapiens) (UniProt Q96L34).
T1 sequence (whole entry): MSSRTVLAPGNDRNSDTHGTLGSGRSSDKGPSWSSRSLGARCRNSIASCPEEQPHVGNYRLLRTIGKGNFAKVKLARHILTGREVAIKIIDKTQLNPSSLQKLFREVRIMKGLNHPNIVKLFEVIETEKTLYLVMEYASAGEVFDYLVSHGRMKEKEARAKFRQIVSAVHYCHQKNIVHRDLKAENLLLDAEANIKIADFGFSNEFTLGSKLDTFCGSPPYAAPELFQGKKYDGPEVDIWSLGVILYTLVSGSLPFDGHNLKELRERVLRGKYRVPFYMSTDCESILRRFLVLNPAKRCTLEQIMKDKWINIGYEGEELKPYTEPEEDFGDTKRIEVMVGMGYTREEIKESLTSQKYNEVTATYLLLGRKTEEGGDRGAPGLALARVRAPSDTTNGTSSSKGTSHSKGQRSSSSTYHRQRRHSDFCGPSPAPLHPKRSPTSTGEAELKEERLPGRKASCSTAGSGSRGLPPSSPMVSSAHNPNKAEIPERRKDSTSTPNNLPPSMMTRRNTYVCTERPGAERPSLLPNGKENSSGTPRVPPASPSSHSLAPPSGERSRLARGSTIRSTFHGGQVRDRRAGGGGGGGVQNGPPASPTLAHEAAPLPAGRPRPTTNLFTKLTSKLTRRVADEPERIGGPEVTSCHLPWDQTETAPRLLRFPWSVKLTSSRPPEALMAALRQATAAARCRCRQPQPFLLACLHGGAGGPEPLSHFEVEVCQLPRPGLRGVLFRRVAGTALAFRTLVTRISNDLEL
To be noted: at 0.1 µM.

Test [3] concerns the target T1, MAP/microtubule affinity-regulating kinase 4 (Homo sapiens). Particulars: at 1 µM.
In test [4] the target is Maternal embryonic leucine zipper kinase (Homo sapiens) (UniProt Q14680). To be noted: at 0.1 µM.
For test [5] the target is unchanged. Particulars: at 1 µM.
Test [6] deals with MAP kinase-interacting serine/threonine-protein kinase 1 (Homo sapiens) (UniProt Q9BUB5). Particulars: at 0.1 µM.
The target is the same in test [7]. To be noted: at 1 µM.
The target of test [8] is MAP kinase-interacting serine/threonine-protein kinase 2 (Homo sapiens) (UniProt Q9HBH9). Particulars: at 0.1 µM.
For test [9] the target is unchanged. To be noted: at 1 µM.
Test [10] has as its target Serine/threonine-protein kinase MARK2 (Homo sapiens) (UniProt Q7KZI7). Particulars: at 0.1 µM.
Test [11] has the same target. To be noted: at 1 µM.
The target in test [12] is PAS domain-containing serine/threonine-protein kinase (Homo sapiens) (UniProt Q96RG2). To be noted: at 0.1 µM.
Test [13] has the same target. Particulars: at 1 µM.
Test [14] has as its target Phosphorylase b kinase gamma catalytic chain, skeletal muscle/heart isoform (Homo sapiens) (UniProt Q16816). Particulars: at 0.1 µM.
For test [15] the target is unchanged. Particulars: at 1 µM.
Test [16] has as its target T2, Phosphorylase b kinase gamma catalytic chain, liver/testis isoform (Homo sapiens) (UniProt P15735).
T2 sequence (whole entry): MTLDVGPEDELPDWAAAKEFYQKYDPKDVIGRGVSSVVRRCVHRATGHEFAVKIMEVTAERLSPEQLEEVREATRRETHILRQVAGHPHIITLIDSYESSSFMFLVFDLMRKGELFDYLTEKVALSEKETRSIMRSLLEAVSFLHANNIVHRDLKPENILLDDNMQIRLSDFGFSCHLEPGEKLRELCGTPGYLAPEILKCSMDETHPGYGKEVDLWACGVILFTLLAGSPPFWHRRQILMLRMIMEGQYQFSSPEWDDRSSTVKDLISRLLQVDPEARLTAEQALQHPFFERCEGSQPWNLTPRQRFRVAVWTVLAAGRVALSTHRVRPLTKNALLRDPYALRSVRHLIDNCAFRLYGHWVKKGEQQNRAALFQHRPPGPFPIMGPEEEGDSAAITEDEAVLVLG
Particulars: at 0.1 µM.

Test [17] concerns the target T2, Phosphorylase b kinase gamma catalytic chain, liver/testis isoform (Homo sapiens). Particulars: at 1 µM.
The target in test [18] is Serine/threonine-protein kinase pim-1 (Homo sapiens) (UniProt P11309). To be noted: at 0.1 µM.
For test [19] the target is unchanged. Particulars: at 1 µM.
Test [20] concerns the target Serine/threonine-protein kinase pim-2 (Homo sapiens) (UniProt Q9P1W9). To be noted: at 0.1 µM.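 Also: reported value is the mean percent inhibition of PIM2, measured in the GSK PKIS kinase inhibitor set screen.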

Chain of Serine/threonine-protein kinase pim-1 (Homo sapiens) (P11309 whole entry, looked up): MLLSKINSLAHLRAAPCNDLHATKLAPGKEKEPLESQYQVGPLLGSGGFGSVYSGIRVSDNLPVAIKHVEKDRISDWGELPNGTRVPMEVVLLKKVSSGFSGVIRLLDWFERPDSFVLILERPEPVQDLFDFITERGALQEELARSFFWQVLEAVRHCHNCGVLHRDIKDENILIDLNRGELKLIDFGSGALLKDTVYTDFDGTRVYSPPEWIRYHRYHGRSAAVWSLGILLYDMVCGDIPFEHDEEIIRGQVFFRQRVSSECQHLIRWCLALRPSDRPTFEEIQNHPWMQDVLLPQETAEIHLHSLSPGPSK
Chain of MAP/microtubule affinity-regulating kinase 3 (Homo sapiens) (P27448 whole entry, looked up): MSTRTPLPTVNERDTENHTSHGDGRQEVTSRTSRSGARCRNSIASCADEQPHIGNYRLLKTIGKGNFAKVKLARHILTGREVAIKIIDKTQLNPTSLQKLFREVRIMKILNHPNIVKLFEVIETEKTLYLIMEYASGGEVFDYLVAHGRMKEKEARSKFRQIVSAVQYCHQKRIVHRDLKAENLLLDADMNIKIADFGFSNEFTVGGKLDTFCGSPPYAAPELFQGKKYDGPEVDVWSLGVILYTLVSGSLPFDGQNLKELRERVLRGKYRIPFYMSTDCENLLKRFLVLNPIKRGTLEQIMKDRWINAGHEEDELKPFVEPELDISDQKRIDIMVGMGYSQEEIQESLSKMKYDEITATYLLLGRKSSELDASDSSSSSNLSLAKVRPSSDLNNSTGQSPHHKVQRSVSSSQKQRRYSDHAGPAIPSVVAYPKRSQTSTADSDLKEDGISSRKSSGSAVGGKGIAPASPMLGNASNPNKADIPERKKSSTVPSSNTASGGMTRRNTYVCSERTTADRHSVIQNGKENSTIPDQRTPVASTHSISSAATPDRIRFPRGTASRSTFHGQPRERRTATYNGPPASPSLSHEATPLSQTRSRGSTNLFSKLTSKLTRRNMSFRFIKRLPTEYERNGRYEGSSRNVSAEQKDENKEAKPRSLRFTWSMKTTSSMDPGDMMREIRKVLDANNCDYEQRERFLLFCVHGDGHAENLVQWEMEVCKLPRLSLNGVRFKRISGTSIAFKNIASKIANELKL
Chain of PAS domain-containing serine/threonine-protein kinase (Homo sapiens) (Q96RG2 whole entry, the tested form may be a part): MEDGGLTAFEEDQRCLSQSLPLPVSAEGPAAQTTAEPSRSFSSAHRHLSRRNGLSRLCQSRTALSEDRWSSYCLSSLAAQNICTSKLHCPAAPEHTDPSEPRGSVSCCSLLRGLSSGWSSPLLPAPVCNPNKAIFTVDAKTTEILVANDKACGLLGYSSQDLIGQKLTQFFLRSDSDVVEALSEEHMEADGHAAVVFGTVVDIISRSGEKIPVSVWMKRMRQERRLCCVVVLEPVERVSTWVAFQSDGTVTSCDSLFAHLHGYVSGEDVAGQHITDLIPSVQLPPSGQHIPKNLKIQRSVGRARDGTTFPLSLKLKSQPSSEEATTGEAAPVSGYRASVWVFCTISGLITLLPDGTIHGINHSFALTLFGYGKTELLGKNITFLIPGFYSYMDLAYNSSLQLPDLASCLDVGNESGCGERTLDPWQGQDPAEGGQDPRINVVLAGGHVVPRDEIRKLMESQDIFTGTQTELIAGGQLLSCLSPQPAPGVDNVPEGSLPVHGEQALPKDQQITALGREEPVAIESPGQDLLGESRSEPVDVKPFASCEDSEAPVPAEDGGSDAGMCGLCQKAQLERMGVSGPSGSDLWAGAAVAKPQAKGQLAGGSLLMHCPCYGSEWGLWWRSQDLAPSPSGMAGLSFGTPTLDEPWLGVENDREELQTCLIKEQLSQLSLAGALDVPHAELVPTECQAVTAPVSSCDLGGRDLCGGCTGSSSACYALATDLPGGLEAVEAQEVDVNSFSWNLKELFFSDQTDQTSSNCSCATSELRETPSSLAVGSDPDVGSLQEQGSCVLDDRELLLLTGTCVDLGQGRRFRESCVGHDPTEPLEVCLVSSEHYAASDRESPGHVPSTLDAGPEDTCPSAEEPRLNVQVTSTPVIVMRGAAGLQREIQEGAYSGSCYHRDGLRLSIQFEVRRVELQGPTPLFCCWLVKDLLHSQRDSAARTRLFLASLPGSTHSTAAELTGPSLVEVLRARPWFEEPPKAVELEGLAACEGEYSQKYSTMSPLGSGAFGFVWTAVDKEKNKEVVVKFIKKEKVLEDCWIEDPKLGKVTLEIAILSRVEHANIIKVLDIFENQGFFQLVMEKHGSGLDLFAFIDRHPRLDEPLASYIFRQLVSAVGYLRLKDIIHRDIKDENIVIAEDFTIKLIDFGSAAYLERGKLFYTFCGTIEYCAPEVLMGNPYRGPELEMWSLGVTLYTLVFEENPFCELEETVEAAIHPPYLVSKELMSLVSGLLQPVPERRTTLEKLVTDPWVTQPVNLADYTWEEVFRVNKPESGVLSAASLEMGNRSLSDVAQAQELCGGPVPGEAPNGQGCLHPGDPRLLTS
Chain of Serine/threonine-protein kinase MARK2 (Homo sapiens) (Q7KZI7 whole entry): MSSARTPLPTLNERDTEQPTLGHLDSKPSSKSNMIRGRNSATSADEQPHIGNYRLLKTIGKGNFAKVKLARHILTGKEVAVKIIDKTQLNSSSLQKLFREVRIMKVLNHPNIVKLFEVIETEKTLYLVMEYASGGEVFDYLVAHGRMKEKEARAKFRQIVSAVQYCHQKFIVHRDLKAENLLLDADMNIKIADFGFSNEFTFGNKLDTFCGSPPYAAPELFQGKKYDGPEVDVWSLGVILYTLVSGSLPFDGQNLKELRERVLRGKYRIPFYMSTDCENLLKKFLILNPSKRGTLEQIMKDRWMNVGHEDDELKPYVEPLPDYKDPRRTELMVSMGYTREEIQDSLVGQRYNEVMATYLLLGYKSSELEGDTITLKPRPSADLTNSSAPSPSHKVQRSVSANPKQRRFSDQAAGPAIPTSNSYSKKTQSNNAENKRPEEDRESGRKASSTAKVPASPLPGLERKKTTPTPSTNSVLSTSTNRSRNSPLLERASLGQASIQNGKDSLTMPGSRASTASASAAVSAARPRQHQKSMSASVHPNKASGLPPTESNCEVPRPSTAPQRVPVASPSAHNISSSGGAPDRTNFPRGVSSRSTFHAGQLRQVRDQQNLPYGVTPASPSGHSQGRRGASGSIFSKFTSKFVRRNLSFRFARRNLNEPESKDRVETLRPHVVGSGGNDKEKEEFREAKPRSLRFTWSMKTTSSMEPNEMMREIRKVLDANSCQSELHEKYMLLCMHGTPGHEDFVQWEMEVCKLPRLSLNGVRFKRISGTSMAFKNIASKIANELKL
Chain of Phosphorylase b kinase gamma catalytic chain, skeletal muscle/heart isoform (Homo sapiens) (Q16816 whole entry, looked up, canonical isoform): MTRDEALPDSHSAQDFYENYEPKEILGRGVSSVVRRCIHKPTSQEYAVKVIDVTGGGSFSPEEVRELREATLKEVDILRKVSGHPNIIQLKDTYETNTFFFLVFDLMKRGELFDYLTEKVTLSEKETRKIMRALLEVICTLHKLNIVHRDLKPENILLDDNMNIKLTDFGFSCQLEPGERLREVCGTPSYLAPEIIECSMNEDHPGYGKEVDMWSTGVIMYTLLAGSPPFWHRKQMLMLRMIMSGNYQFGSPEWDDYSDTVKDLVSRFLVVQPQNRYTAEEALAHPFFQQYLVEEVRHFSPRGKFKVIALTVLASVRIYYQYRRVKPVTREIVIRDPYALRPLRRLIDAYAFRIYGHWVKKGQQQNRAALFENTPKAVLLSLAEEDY
Chain of Serine/threonine-protein kinase pim-2 (Homo sapiens) (Q9P1W9 whole entry, looked up): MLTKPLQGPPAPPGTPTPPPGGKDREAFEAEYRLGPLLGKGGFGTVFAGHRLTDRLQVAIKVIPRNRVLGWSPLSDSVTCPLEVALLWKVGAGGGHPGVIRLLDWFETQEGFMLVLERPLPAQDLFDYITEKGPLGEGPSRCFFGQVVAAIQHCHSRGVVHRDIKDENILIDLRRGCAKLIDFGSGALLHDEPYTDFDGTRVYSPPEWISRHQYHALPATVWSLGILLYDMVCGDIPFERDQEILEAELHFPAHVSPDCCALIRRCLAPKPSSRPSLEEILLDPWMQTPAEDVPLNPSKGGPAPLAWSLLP
Chain of MAP kinase-interacting serine/threonine-protein kinase 1 (Homo sapiens) (Q9BUB5 whole entry, looked up): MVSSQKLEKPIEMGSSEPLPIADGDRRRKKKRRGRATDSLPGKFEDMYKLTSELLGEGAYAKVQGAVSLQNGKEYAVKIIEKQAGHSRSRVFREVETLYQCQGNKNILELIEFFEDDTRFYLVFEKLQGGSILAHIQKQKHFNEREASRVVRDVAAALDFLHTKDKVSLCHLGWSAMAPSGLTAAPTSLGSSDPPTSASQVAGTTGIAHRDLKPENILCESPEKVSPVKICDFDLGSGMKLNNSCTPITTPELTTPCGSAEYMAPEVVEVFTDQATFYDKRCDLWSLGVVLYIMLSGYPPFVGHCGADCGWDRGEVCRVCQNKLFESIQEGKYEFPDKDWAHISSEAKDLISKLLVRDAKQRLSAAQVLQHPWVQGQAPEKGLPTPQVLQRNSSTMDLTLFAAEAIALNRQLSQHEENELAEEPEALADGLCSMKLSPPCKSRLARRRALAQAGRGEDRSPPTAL
Chain of Maternal embryonic leucine zipper kinase (Homo sapiens) (Q14680 whole entry, looked up): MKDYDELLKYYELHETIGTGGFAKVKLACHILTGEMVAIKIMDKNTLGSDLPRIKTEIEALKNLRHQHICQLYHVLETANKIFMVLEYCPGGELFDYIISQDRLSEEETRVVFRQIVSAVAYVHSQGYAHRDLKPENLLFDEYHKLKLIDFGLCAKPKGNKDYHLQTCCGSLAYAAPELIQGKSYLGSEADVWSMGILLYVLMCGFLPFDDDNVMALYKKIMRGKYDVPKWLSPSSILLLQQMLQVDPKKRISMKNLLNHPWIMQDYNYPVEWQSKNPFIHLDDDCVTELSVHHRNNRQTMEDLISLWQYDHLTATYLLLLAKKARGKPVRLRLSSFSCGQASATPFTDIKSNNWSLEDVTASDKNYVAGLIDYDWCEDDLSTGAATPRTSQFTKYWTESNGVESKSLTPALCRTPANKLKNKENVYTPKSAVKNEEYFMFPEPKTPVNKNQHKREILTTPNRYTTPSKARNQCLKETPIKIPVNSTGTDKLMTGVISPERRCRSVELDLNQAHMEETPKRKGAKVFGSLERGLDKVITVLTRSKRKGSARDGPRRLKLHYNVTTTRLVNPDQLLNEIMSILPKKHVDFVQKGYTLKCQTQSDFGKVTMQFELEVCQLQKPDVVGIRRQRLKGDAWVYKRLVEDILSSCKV

With `O=C1Nc2ccc(C(=O)c3ccco3)cc2C1=Cc1cc(Cl)c(O)c(Cl)c1`, the inhibition amounted to 8.65% in [1]; 1.71% in test [2]; 6.69% in test [3]; 4.89% in [4]; 17.8% in [5]; 4.13% in test [6]. Moreover, the inhibition is 11.5% in test [7]; 6.52% in test [8]; 34.7% in [9]; 2.14% in [10]; 8.29% in [11]; -0.44% in test [12]. For the same compound, the inhibition is -0.13% in test [13]; 2.98% in test [14]; 9.29% in test [15]; 3.61% in test [16]; 2.94% in [17]; 3.39% in [18]. For the same compound, the figures for the inhibition in [19] and in test [20] were 31.8% and 2.1%, respectively.
As to `CCCN1CCC(Oc2cc(Nc3nc(Nc4cccc(F)c4C(N)=O)c4cc[nH]c4n3)c(OC)cc2Cl)CC1`, the inhibition was 1.93% in test [1]; -0.13% in [2]; 2.83% in test [3]; 1.25% in test [4]; 21.2% in [5]; 1.13% in test [6]. Further, the inhibition was 3.91% in test [7]; 0.85% in test [8]; 0.99% in test [9]; -0.3% in test [10]; 1.3% in test [11]; 0.73% in test [12]. Also, the inhibition is 1.6% in test [13]; 1.4% in test [14]; 24.2% in [15]; -0.41% in [16]; 0.31% in [17]; 4.08% in test [18]. Also, the inhibition came out at 25.4% in [19] and 0.5% in [20].
In the case of `CCn1c(-c2nonc2N)nc2c(C#CC(C)(C)O)nc(OC[C@@H](N)c3ccccc3)cc21`, the inhibition is 28.1% in [1]; 1.28% in test [2]; 16.9% in test [3]; 0.84% in [4]; 27.5% in [5]; -0.06% in [6]. In addition, the inhibition in test [7] was 4.44%; in test [8], 0.08%; in test [9], 3.19%; in test [10] it was 1.17%; in test [11], 13.6%; in test [12], 0.65%. In addition, the inhibition in test [13] was 16%; in test [14], 0.84%; in test [15], 4.71%; in [16] it was -2.07%; in test [17] it was -2.54%; in test [18], 1.15%. The figures for the inhibition in test [19] and in test [20] were 3.59% and 0.23%, respectively.
As to `Cc1cc(O)cc(C)c1/C=C/c1cncc(-c2nn[nH]n2)c1`, the inhibition in [1] is 5.96%; in test [2] it was 2.37%; in [3] it was 3.69%; in test [4], 4.83%; in test [5], 8.68%; in test [6], 20.6%. Moreover, the inhibition was 65.3% in test [7]; 22.6% in test [8]; 63.8% in test [9]; 0.37% in test [10]; 3.29% in test [11]; -0.17% in test [12]. Besides, the inhibition in test [13] is -1.14%; in [14], 6.07%; in test [15], 4.92%; in [16], 4.78%; in [17], 2.82%; in test [18], 0.66%. Moreover, the figures for the inhibition in [19] and in test [20] were 1.59% and -3.3%, respectively.
In the case of `Cc1nnc(-c2ccc(C)c(-c3ccc(C(=O)Nc4cccc(C#N)c4)cc3)c2)o1`, the inhibition is 4.82% in test [1]; 0.41% in [2]; 1.13% in test [3]; -0.46% in test [4]; 6.64% in test [5]; 1.54% in [6]. Besides, the inhibition in [7] was 4.88%; in [8], 0.9%; in test [9], 3.32%; in test [10] it was -1.11%; in test [11] it was 0.87%; in test [12] it was 0.45%. The inhibition in [13] was 4.14%; in [14], 2.07%; in [15], 6.42%; in [16] it was 2.78%; in test [17], 4.43%; in test [18], -0.05%. Besides, the inhibition in [19] was 0.66%; in test [20] it was 0.29%.
Regarding `COc1ccccc1Nc1ncc(-c2ccccc2)o1`, the inhibition is 4.87% in test [1]; 2.98% in test [2]; 4.33% in test [3]; 4.62% in test [4]; 8.09% in test [5]; 4.22% in test [6]. Further, the inhibition in test [7] was 5.88%; in test [8] it was 1.93%; in [9] it was 7.25%; in test [10], 0.41%; in [11], 3.48%; in test [12], -0.06%. Moreover, the inhibition in [13] stood at 1.05%; in test [14], 8.92%; in test [15], 13.1%; in test [16] it was 5.65%; in test [17], 5.8%; in test [18], 0.63%. Moreover, the inhibition in test [19] is 1.55%; in [20], 0.78%.

For the origin of these results see ChEMBL document CHEMBL1961873, “Compounds: GSK PKIS; Assays: Nanosyn kinase panel” (2012).
